According to PubChem BioAssay (NCATS):
Results filed as inconclusive are left out. Calls of active or inactive are those of the source. Unless noted, calls follow the shape of the dose curve; as a rule, active = well fitted curve in the direction sought with a large enough effect; inconclusive = small, poorly fitted or top-dose-only effect, or another doubt; inactive = no such curve, though single readings can be large; an effect the other way counts as inactive or inconclusive.

Assays:
[1] = AP1 Signaling Pathway (AID 357; active = well fitted curve in either direction with a large enough effect, not every such curve was filed as active;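 also: ME-180 reporter cells stimulated with EGF at its EC50 level; % is scaled to controls: 0 for no effect and ±100 for the full control effect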); conditions: ME-180 AP-1-bla reporter, EGF-induced, beta-lactamase ratio, 5 h; at 7.69 µM (top of the series) unless noted
In short: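 Beta-lactamase reporter under AP-1 response element, ME-180 background. Stimulus: EC50 EGF. Compound exposure 5 h, 37 °C. Detection: CCF4, 2.5 h RT, 460/530 nm. Values: AC50 from titration.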

[2] = biological target: Cytochrome P450 1A2 (Homo sapiens) (UniProt P05177); experiment: p450-cyp1a2 (AID 410; calls by dose curve;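 also: -100% = full effect of reference inhibitor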)
Chain of Cytochrome P450 1A2 (Homo sapiens) (P05177 whole entry, looked up): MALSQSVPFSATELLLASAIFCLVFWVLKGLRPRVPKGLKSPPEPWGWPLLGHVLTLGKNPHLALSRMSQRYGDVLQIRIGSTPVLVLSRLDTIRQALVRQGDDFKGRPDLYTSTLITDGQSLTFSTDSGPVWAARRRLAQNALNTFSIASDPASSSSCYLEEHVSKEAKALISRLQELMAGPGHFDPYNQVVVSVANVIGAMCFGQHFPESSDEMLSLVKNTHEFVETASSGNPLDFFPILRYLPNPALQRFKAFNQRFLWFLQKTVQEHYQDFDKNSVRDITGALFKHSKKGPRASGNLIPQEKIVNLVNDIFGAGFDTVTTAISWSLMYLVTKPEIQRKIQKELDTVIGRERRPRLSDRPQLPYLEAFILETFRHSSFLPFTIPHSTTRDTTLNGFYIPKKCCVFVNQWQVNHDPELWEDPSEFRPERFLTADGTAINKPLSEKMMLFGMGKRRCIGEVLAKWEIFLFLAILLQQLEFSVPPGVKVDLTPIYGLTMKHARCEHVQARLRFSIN
In short: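 O-Demethylation of luciferin 6' methyl ether by human CYP1A2 is monitored as luciferase luminescence. Substrate sits at Km (100uM); enzyme is 20nM. Values are scaled to 57 uM furafylline as maximal inhibition.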

[3] = NFAT Signaling Pathway (AID 444; active = well fitted curve in either direction with a large enough effect, not every such curve was filed as active;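 also: carbachol stimulus at about its EC50 of 1 µM final; % is scaled to controls: 0 for no effect and ±100 for the full control effect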); conditions: Jurkat NFAT-bla M1, carbachol, beta-lactamase ratio, 5 h; at 7.69 µM (top of the series) unless noted
In short: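 Jurkat cells with NFAT-driven β-lactamase reporter and co-expressed M1 receptor, stimulated with carbachol (final 1 uM, ~EC50), compound titration, 5 h at 37 °C. CCF4 loaded 1 h at RT; 460/530 nm ratio gave %activity and AC50.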

[4] = Stat Signaling Pathway (AID 446; active = well fitted curve in either direction with a large enough effect, not every such curve was filed as active;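 also: ME-180 cervical cancer cells given 40 pM IL-6 alongside compound; SIE-controlled beta-lactamase reporter measured as 460/530 nm FRET emission ratio; % is scaled to controls: 0 for no effect and ±100 for the full control effect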); conditions: ME-180 SIE beta-lactamase reporter, IL-6 stimulated, 5 h; at 7.69 µM (top of the series) unless noted
In short: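 Emission at 460 and 530 nm (excitation 405 nm) reports SIE-controlled beta-lactamase in ME-180 cells. Cells received compound with 40 pM IL-6 for 5 hrs at 37 C; data scaled between 300 pM IL-6 and 125 nM JAK-inhibitor controls.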

[5] = biological target: Glucocorticoid receptor (Homo sapiens) (UniProt P04150); experiment: GR-GFP Redistribution (AID 450;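 active = compounds whose dose series gives a full or clear partial fitted curve of increased nuclear translocation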; also: potency is read from the fitted curve at half-maximal effect); conditions: U2OS GR-GFP nuclear translocation, laser cytometry, 2 h
Chain of Glucocorticoid receptor (Homo sapiens) (P04150 whole entry, looked up, the tested form may be a part): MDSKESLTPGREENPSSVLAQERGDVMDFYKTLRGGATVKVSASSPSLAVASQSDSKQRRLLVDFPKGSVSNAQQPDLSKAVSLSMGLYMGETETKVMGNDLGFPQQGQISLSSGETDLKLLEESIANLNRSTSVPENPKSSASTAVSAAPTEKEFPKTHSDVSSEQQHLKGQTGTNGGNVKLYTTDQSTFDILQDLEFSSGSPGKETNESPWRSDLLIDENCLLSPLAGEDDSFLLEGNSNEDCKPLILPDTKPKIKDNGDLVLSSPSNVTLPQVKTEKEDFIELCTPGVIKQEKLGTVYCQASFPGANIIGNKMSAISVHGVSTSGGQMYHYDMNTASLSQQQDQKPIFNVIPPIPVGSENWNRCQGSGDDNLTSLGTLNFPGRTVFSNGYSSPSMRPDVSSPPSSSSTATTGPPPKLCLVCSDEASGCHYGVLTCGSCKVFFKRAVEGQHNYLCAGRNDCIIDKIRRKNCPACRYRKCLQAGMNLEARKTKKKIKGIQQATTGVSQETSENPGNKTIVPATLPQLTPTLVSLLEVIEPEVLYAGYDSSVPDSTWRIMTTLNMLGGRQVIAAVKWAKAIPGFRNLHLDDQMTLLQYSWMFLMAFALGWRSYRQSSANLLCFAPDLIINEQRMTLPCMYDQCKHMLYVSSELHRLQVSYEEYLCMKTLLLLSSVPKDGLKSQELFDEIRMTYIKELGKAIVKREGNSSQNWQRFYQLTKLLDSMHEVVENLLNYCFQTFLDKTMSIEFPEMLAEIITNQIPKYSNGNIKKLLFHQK

[6] = biological target: Glucocorticoid receptor (Homo sapiens) (UniProt P04150); experiment: GR-EFC Redistribution (AID 451; calls by dose curve; also: potency is read from the fitted curve at half-maximal effect); conditions: CHO-K1 GR-EFC translocation, beta-gal luminescence, 2 h
In short: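 CHO-K1 cells expressing nuclear EA and GR-ED fragments of b-gal; compounds titrated up to 46 uM final, 2 h at 37 C. GR nuclear translocation read as complemented b-gal luminescence after 1 h RT detection.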

[7] = biological target: Mitogen-activated protein kinase 10 (Mus musculus) (UniProt Q61831); experiment: JNK3 AlphaScreen Assay (AID 530; active = well fitted curve in either direction with a large enough effect, not every such curve was filed as active;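 also: kinase came from lysate of stimulated human HepG2 cells; signal reports phosphorylation of biotinylated GST-cJun 1-79 at Ser73 with 10 µM ATP; % is scaled to controls: 0 for no effect and ±100 for the full control effect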)
In short: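 Activity was read by AlphaScreen after JNK3-containing HepG2 lysate (cytokine pre-activated) phosphorylated biotinylated GST-cJun with 10 uM ATP at room temperature. Phospho-Ser73 cJun antibody with Protein-A acceptor beads provided detection.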

[8] = biological target: 3',5'-cyclic-AMP phosphodiesterase 4B (Homo sapiens) (UniProt Q07343); experiment: qHTS Assay for Inhibitors of PDE-IV (AID 607; active = well fitted activation curve with a large enough effect in the main read-out, with a control signal flat, not every such curve was filed as active; also: % of control where 0% means no effect)
Chain of 3',5'-cyclic-AMP phosphodiesterase 4B (Homo sapiens) (Q07343 whole entry, looked up): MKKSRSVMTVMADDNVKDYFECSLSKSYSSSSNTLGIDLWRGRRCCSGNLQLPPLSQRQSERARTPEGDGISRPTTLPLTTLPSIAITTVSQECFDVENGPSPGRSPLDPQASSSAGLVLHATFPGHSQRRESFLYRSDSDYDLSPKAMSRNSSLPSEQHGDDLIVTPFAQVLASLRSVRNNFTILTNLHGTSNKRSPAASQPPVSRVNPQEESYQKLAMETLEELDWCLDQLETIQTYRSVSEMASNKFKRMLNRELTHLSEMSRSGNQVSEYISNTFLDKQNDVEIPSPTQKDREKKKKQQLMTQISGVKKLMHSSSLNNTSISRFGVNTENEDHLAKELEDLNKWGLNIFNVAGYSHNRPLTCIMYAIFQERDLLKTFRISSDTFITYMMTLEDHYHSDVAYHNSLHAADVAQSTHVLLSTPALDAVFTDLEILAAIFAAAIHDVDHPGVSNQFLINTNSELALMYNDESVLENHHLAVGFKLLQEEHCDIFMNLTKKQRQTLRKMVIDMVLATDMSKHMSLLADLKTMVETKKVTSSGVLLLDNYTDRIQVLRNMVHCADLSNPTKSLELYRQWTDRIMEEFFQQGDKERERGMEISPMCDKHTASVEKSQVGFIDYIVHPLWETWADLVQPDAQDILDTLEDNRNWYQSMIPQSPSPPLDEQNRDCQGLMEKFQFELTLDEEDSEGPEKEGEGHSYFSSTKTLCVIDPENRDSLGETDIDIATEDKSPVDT
In short: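 The readout is membrane depolarisation from a cAMP-sensing CNG channel, detected with a potential dye at ex 535/em 590. Cells were HEK293-derived (endogenous PDE-IV) at 1000 cells/well, titrated up to 22.9 uM final.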

[9] = biological target: Guanine nucleotide-binding protein G(i) subunit alpha-1 (Homo sapiens) (UniProt P63096); experiment: qHTS Assay for Inhibitors of RGS12 GoLoco Motif Activity (Green Fluorophore) (AID 879);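 also: 0% = labeled peptide with Gαi1 and full inhibition = labeled peptide alone without protein; negative values mean loss of peptide binding seen as reduced polarization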
Chain of Guanine nucleotide-binding protein G(i) subunit alpha-1 (Homo sapiens) (P63096 whole entry, looked up): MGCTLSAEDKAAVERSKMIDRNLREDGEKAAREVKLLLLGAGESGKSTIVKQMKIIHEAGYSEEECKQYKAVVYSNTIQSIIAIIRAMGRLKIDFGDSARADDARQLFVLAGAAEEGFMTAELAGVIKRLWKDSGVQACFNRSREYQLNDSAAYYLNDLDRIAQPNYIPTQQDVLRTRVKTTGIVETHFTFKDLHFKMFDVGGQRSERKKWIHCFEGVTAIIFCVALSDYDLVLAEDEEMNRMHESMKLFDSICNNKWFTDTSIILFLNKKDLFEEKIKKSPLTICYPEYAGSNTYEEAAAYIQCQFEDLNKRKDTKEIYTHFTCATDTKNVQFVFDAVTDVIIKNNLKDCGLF
In short: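 A drop in FITC polarization marked displacement of the FITC-tagged RGS12 GoLoco peptide (10 nM) from Gαi1 (50 nM). Compounds were incubated 10 min at room temperature in Tris pH 7.5 buffer containing 150 mM NaCl, 0.1 mM GDP and 0.05% NP40; unlabeled peptide titration served as control.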

[10] = qHTS Assay for Identification of Small Molecule Agonists for Thrombopoietin (TPO) Signaling Pathway (AID 917); also: % is scaled to controls: 0 for no effect and ±100 for the full control effect
In short: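 Luciferase reporter (Glycoprotein IIb promoter) in IL-3-deprived Ba/F3 cells carrying human TPO receptor; compounds co-added with 26 pM TPO, incubated 24 h, 37 C. Steadylite luminescence measured after 10 min.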

[11] = biological target: Muscarinic acetylcholine receptor M1 (Rattus norvegicus) (UniProt P08482); experiment: qHTS Assay for Antagonists of Acetylcholine Muscarinic M1 Receptor: Kinetic Measurement of Intracellular Calcium Response (AID 943);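 also: Fluo-4 calcium signal as peak divided by basal fluorescence over 4 min; nearly all actives have a fitted effect of over 75% in size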
Chain of Muscarinic acetylcholine receptor M1 (Rattus norvegicus) (P08482 whole entry, looked up): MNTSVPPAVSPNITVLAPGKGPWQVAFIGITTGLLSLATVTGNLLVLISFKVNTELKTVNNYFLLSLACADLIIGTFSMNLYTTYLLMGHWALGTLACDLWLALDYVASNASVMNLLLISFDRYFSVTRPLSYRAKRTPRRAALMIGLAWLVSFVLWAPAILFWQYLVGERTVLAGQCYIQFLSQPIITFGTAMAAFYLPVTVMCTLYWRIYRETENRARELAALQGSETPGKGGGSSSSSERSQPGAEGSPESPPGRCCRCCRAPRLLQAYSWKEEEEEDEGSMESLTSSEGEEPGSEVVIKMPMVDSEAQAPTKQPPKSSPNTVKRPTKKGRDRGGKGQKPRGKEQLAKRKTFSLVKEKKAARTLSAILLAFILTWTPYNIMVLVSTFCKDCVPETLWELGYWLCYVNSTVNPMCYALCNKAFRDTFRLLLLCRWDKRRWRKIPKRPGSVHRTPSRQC
In short: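 Antagonism is measured as inhibition of the carbachol-evoked calcium rise in CHO cells transfected with rat M1. Cells are dye-loaded, exposed to compound for 10 min, then stimulated with 100 nM carbachol (EC80).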

[12] = biological target: Pyruvate kinase (Leishmania mexicana) (UniProt Q27686); experiment: qHTS Validation Assay for Inhibitors of Leishmania Mexicana Pyruvate Kinase (AID 945);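 also: 0% = DMSO only neutral control wells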
Chain of Pyruvate kinase (Leishmania mexicana) (Q27686 2-499 E452W): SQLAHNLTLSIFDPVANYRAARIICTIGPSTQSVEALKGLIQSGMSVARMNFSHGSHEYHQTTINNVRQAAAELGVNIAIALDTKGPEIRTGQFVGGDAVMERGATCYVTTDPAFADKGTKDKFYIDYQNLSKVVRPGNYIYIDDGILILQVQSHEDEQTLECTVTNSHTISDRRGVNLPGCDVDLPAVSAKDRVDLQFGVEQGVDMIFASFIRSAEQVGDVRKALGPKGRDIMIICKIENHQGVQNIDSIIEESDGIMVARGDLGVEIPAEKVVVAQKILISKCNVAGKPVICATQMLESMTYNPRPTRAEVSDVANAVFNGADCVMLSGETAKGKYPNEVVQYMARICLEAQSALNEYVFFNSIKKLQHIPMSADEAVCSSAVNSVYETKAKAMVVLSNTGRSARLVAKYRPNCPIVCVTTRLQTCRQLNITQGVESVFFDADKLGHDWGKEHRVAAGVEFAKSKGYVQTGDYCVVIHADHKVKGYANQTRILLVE
In short: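 Substrate mix (0.5 mM PEP, 0.1 mM ADP, 7 mM MgCl2, 50 mM KCl, pH 7.2 imidazole) received compound by pin tool, then 0.2 nM LmPYK E451W. After 1 h at room temperature, PKLight was added and luminescence measured.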

[13] = biological target: Pyruvate kinase PKM (Homo sapiens) (UniProt P14618); experiment: qHTS Assay for Activators of Human Muscle Pyruvate Kinase (AID 954; active = well fitted curve in the direction sought with a large enough effect, not every such curve was filed as active;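 also: 0% = uninhibited enzyme and -100% = no enzyme or full thiadiazolimine inhibition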)
Chain of Pyruvate kinase PKM (Homo sapiens) (P14618 whole entry, looked up): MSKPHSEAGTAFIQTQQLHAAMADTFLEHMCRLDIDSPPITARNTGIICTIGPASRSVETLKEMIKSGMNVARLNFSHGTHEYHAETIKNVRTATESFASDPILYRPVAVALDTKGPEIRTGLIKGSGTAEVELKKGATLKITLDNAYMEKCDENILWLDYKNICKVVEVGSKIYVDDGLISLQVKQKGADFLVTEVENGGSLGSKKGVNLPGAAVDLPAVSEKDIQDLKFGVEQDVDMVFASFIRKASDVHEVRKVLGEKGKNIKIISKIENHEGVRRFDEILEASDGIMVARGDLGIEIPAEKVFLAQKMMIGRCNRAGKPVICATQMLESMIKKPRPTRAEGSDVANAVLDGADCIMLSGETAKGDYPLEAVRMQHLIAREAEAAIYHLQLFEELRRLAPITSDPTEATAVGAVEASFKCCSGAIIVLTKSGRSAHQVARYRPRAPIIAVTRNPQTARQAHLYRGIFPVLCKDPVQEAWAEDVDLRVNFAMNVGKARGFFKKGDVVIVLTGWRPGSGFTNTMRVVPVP
In short: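 PKM2, human, >95% pure, 0.1 nM; PEP 0.5 mM (Km), ADP 0.1 mM; 50 mM imidazole pH 7.2, 50 mM KCl, 0.01% Tween 20, 0.05% BSA; 1 h RT; luciferase luminescence readout.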

[14] = biological target: Alpha-galactosidase A (Homo sapiens) (UniProt P06280); experiment: Counterscreen for Glucocerebrosidase Inhibitors: qHTS Assay for Human alpha-Galactosidase at pH 4.5 (AID 992); also: 0% is about no effect
Chain of Alpha-galactosidase A (Homo sapiens) (P06280 whole entry, looked up): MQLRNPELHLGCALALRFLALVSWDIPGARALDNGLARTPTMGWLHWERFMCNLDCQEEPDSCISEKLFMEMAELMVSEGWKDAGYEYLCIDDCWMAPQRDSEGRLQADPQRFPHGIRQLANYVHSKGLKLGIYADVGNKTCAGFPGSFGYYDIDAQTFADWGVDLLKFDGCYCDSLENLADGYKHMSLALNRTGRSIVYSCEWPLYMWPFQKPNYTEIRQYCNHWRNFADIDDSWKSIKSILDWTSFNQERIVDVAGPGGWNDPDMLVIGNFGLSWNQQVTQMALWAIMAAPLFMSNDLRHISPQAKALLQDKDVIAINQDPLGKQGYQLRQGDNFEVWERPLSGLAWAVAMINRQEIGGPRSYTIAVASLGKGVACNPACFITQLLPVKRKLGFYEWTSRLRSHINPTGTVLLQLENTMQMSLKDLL
In short: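 Fluorogenic 4-MU alpha-D-galactoside (80 uM) hydrolysis, 2 nM enzyme, pH 4.5 citrate buffer + 0.005% Tween-20; 20 min RT; NaOH/glycine pH 10 stop; Ex365/Em440. Compounds titrated 0.7 nM–77 uM; Hill-equation AC50.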

[15] = biological target: alpha-glucosidase (Oryza sativa, rice) (UniProt Q653V4); experiment: Counterscreen for Glucocerebrosidase Inhibitors: qHTS Assay for Rice alpha-Glucosidase at pH 5.0 (AID 997);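 also: 0% = full activity with enzyme and -100% = basal without enzyme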
In short: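 Endpoint fluorogenic assay at pH 5.0: compounds (0.7 nM to 77 uM) titrated against 4 nM rice enzyme and 400 uM 4-MU-alpha-glucoside for 20 min at room temperature; NaOH/glycine stop, read ex 365/em 440 nm, Hill-fitted AC50.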

[16] = biological target: Cytochrome P450 3A4 (Homo sapiens) (UniProt P08684); experiment: qHTS Assay for Activators of Cytochrome P450 3A4 (AID 885); also: nearly all actives have a fitted effect of over 65% in size
Chain of Cytochrome P450 3A4 (Homo sapiens) (P08684 whole entry, looked up): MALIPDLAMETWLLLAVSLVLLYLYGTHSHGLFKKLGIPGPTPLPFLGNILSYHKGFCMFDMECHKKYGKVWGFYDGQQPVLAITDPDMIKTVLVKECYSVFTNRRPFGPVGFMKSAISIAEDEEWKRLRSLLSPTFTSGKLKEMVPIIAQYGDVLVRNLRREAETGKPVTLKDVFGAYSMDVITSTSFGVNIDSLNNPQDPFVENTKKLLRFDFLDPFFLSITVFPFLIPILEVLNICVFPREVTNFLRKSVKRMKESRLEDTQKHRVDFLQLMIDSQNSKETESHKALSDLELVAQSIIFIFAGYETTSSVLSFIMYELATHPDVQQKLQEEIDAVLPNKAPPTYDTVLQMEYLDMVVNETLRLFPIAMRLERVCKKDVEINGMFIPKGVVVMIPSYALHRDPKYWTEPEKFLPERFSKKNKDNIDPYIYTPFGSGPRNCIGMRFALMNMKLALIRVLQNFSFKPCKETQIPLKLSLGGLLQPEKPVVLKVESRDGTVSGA
In short: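 Activators are scored by enhanced luminescence from CYP3A4 conversion of luciferin-PPXE (25uM, equal to KM) to luciferin, after 60 min at RT with an NADPH-regenerating system.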

[17] = qHTS Assay for Identification of Small Molecule Antagonists for NFkB Signaling Pathway (AID 895; active = well fitted inhibition curve with a large enough effect in the signal ratio, with a control signal flat, not every such curve was filed as active; the % refers to the signal ratio; also: % is scaled to controls: 0 for no effect and ±100 for the full control effect)
In short: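 ME-180 NFkB-bla cells (beta-lactamase under NFkB response element), plated overnight, treated with compound then 10 pM TNF alpha (about EC50) for 5 hrs at 37 C. LiveBLAzer FRET read at 460/530 nm emission, 405 nm excitation.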

[18] = biological target: Muscarinic acetylcholine receptor M1 (Rattus norvegicus) (UniProt P08482); experiment: qHTS Assay for Antagonists of Acetylcholine Muscarinic M1 Receptor: Measurement of IP-One Response (AID 944); also: nearly all actives have a fitted effect of over 75% in size
In short: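 Antagonist mode with rat M1 receptor transfected into CHO cells. Compound is added first for 10 min, carbachol at its EC80 follows for 30 min, and lysis reagents then allow TR-FRET detection of accumulated IP1.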

[19] = biological target: Cytochrome P450 2D6 (Homo sapiens) (UniProt P10635); experiment: qHTS Assay for Inhibitors and Substrates of Cytochrome P450 2D6 (AID 891);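 also: luciferin methyl ether substrate demethylated by CYP2D6 with NADPH regeneration; % is scaled to controls: 0 for no effect and ±100 for the full control effect; nearly all actives have a fitted effect of over 60% in size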
In short: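 Luminescent read-out of luciferin formed by 5 nM human CYP2D6 demethylating 30 uM Luciferin-ME EGE (Km level) over 60 min at room temperature after NADPH regeneration addition. Data normalized to full inhibition by 1.43 uM quinidine.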

[20] = biological target: Cytochrome P450 2C19 (Homo sapiens) (UniProt P33261); experiment: qHTS Assay for Inhibitors and Substrates of Cytochrome P450 2C19 (AID 899); also: % is scaled to controls: 0 for no effect and ±100 for the full control effect; nearly all actives have a fitted effect of over 60% in size
In short: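 Luminescent read-out of luciferin formed from Luciferin-H EGE (10uM, equal to KM). Enzyme 5nM in 50mM KPO4; compound added, 10 min at 37C, then NADPH regenerating system for 60 min at 37C. Full inhibition defined by 57uM ketoconazole.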

O=C(O)c1cscc1Cc1cccs1
inactive: activity change, negative = inhibition [1] -0.132% | Potency [2] | activity change, negative = inhibition [3] -2.63% | activity, negative = inhibition [4] 5.79% | Potency [5] > 46 µM | Potency [6] > 9.22 µM | Potency [7] | Potency [8]

NC(=O)c1ncn([C@@H]2O[C@@H](CO)[C@@H](O)[C@H]2O)c1O
inactive: activity change, negative = inhibition [1] 15.7% [at 38 µM] | Potency [2] | activity change, negative = inhibition [3] 2.24% [at 38 µM] | activity, negative = inhibition [4] 3.38% [at 38 µM] | Potency [5] > 46 µM | Potency [6] > 46 µM | Potency [7] | Potency [8] | outcome [9] | outcome [10] | Potency [11] | outcome [12] | outcome [13] | outcome [14] | Potency [15]

NC(=S)NCCC[C@@H](N)C(=O)O
inactive: activity change, negative = inhibition [1] 4.46% [at 38 µM] | Potency [2] | activity change, negative = inhibition [3] 4.17% [at 38 µM] | activity, negative = inhibition [4] -8.44% [at 38 µM] | Potency [5] > 46 µM | Potency [6] > 46 µM | Potency [7] | Potency [8] | outcome [9] | Potency [16] | Potency [17] | outcome [10] | Potency [18] | outcome [12] | outcome [13] | outcome [14] | Potency [15]

CCNC(=O)[C@@H]1O[C@@H](n2cnc3c(NCc4ccccc4)ncnc32)[C@@H](O)[C@H]1O
inactive: activity change, negative = inhibition [1] -7.35% [at 38 µM] | Potency [2] | activity change, negative = inhibition [3] 17% [at 38 µM] | activity, negative = inhibition [4] -20.4% [at 38 µM] | Potency [5] > 46 µM | Potency [6] > 46 µM | Potency [7] | Potency [8] | Potency [19] | Potency [20]

CN1CC[C@@]2(CCN3CCc4c(oc5ccccc45)[C@@H]3C2)N(C)C1=O
inactive: activity change, negative = inhibition [1] 18% [at 38 µM] | Potency [2] | activity change, negative = inhibition [3] -21.7% [at 38 µM] | activity, negative = inhibition [4] -5.91% [at 38 µM] | Potency [5] > 46 µM | Potency [6] > 46 µM | Potency [7] | Potency [8] | outcome [9] | Potency [16] | Potency [17] | Potency [11] | outcome [12] | outcome [13] | outcome [14] | Potency [15]

CCCCCCCCCCCCCCC/C=C\[C@H](O)[C@@H](NC(=O)CCCCCCCCCCCCC)OC (tested in a mixture with another compound)
inactive: activity change, negative = inhibition [1] 15.5% [at 38 µM] | Potency [2] | activity change, negative = inhibition [3] 13% [at 38 µM] | activity, negative = inhibition [4] -20.2% [at 38 µM] | Potency [5] > 46 µM | Potency [6] > 46 µM | Potency [7] | Potency [8] | outcome [9] | outcome [10] | Potency [11] | Potency [18] | outcome [12] | outcome [14] | Potency [15]
